Sampled rows, rich in hits. Any-hit rate of the full collection: about 1.1%.
BJeLR viability: MLPCN primary cell-based screen for lethality selective to Ras in HRASV12 cells. 0.17% of 300,000 active. BJeLR (HRASV12) viability, CellTiter-Glo ATP luminescence, 48 h. inhibition, % (concentration not given with the values). AID 1554, 2009; in the data active = inhibition above about 50%
Mtb BioA inh: M. tuberculosis BioA enzyme inhibitors, primary screen, biochemical, plate reader, single point, HTS | 7,8-diaminopelargonic acid synthase BioA (Mycobacterium tuberculosis) | purified M. tuberculosis BioA enzyme | inhibition, % at 9.99 µM | 0.096% of 360,000 active | AID 602481, 2012; in the data active = inhibition above about 40%
PfHsp40 yeast: rescue of yeast from PfHsp40 toxicity, primary screen, S. cerevisiae, ATP luminescence; 0.68% of 340,000 active; growth rescue, % at 12.5 µM; AID 504582, 2011; S. cerevisiae expressing PfHsp40, growth rescue; in the data active = growth rescue above about 28%, passing the limit was not always enough;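 also: yeast W303a lacking pdr1 and pdr3 grown in galactose medium; growth measured after three days at 30 °C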
SARS 3CLpro inh-1: SARS-CoV 3CLpro protease inhibitors, primary screen, biochemical, quenched FRET; recombinant SARS-CoV 3CLpro, quenched FRET peptide cleavage; inhibition, % at 6 µM; 0.14% of 290,000 active; in the data active = inhibition above about 12%
MazEF act: activators of E. coli MazEF toxin-antitoxin RNase, primary screen, biochemical, fluorescence, uHTS; activation, % at 20 µM; FAM/BHQ RNA-DNA oligo cleavage fluorescence, 5 h; 0.32% of 350,000 active; in the data active = activation above about 50%
Target sequence (P0AE70 whole entry, looked up): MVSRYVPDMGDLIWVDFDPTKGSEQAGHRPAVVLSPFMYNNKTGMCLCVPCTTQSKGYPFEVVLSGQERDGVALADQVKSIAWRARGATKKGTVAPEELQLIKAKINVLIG
Yp Topo-I inh: Yersinia pestis topoisomerase I inhibitors, primary screen, biochemical, cleavage product accumulation, plate reader, single point | DNA topoisomerase I (Yersinia pestis CO92) | Y. pestis Topo-I cleavage product accumulation | activity, % at 10 µM | 0.064% of 360,000 active | AID 504884, 2011; in the data active = activity above about 50%, passing the limit was not always enough
SARS 3CLpro inh-2: confirmation of SARS coronavirus 3C-like protease inhibitors, retest, confirmation, biochemical | shares compounds with SARS 3CLpro inh-1 | 36% of 380 active | QFRET protease activity assay, 3CLpro | inhibition, % at 6 µM; in the data active = inhibition above about 13%
Hits are given with their value; i = inactive; nt = no result shown.

SMILES	BJeLR viability	Mtb BioA inh	PfHsp40 yeast	SARS 3CLpro inh-1	MazEF act	Yp Topo-I inh	SARS 3CLpro inh-2
COc1ccc(C2C(O)C(c3c[nH]c4ccccc34)=NN2C(=O)CCl)cc1 (stereo not drawn)	100	i	i	61	i	i	78
CC(C)(C)C(=O)C(Cc1ccccc1Cl)n1cncn1 (stereo not drawn)	i	i	i	i	i	i	nt
COCC#Cc1ccc2c(c1)O[C@@H](CN(C)S(=O)(=O)c1cccc(F)c1)[C@@H](C)CN([C@@H](C)CO)S2(=O)=O	nt	i	nt	nt	nt	nt	nt
COc1ccc(NC(=O)Nc2ccc3c(c2)C(=O)N([C@H](C)CO)C[C@@H](C)[C@H](CN(C)S(=O)(=O)c2cn(C)cn2)OCCCC[C@H](C)O3)cc1	nt	i	nt	nt	nt	nt	nt
Cc1cc(C(=O)CCl)c(C)n1-c1cccc([N+](=O)[O-])c1	nt	i	i	20	i	i	60
COc1cccc(/C=N/NC(=O)c2nnn(-c3nonc3N)c2CN(C)c2ccccc2)c1	i	i	i	12	i	i	i
CCCNC(=O)C[C@H]1CC[C@@H]2[C@H](COc3ccc(NS(=O)(=O)CC)cc3C(=O)N2C)O1	nt	i	nt	nt	nt	nt	nt
CC(C)(C)OC(=O)NCc1ccc(CNC(=O)c2[nH]cnc2C(=O)N[C@@H](Cc2ccccc2)C(=O)OCc2ccccc2)cc1	i	i	i	14	i	i	i
COc1ccccc1NC(=O)N1CCCCN2[C@H](CO)[C@H](c3ccc(-c4ccccc4)cc3)[C@H]2C1	nt	i	nt	nt	nt	nt	nt
CNC(=O)C[C@@H]1CC[C@H]2[C@H](COc3ccc(NC(=O)c4cnccn4)cc3C(=O)N2C)O1	nt	i	nt	nt	nt	nt	nt
O=C1NC(=O)C(=Cc2cc3c(cc2[N+](=O)[O-])OCO3)C(=O)N1	i	i	i	i	i	i	nt
Cc1ccc(-c2nn(-c3ccccc3)cc2NC(=O)CCl)cc1	i	nt	i	14	i	i	13
O=C(N[C@H]1CC[C@@H](CCn2cc(C3(O)CCCC3)nn2)O[C@H]1CO)C1CCCCC1	nt	i	nt	nt	nt	nt	nt
COc1ccc(NC(=O)Nc2ccc3c(c2)CC(=O)N([C@@H](C)CO)C[C@H](C)[C@H](CN(C)S(=O)(=O)c2ccc(F)cc2)O3)cc1	nt	i	nt	nt	nt	nt	nt
Cc1ccc(C2=NN(C(=O)CCl)C(c3ccco3)C2)o1 (stereo not drawn)	87	nt	i	47	i	i	61
O=C(CSc1ncccn1)NCc1ccc(F)cc1	i	nt	i	i	i	i	nt
O=C(O)c1cc(NN=C2c3ccccc3-c3ccccc32)ccc1Cl	i	i	138	14	i	i	i
NNC(=O)CN1C(c2ccc(Cl)cc2)=Nc2ccc(Br)cc2C1c1ccccc1 (stereo not drawn)	i	nt	i	i	i	i	nt
Cc1ccc(C(=O)CSc2nnc(CNc3ccc(C)cc3C)n2Cc2ccco2)cc1	i	i	i	13	i	i	i
CCOc1ccc(-c2[nH]ncc2-c2ccccc2)c(O)c1	i	i	i	i	i	i	nt
N#Cc1ccc(CSc2nnc(NC(=O)c3ccc4ncsc4c3)s2)cc1	i	nt	i	13	i	i	43
COc1cc(/C=N/NC(=O)/C(=C\c2ccc3c(c2)OCO3)NC(=O)c2ccccc2)ccc1O	i	i	i	13	i	i	i
C/C(=N\N=C(/N)SC1CC(=O)N(c2ccc(Cl)cc2)C1=O)c1cccs1 (stereo not drawn)	i	i	i	13	i	i	i
N#Cc1ccc(-c2nc3ccc(Br)cc3c(=O)n2O)cc1	i	i	i	i	i	i	nt
O=C(N[C@@H](Cc1ccc(Br)cc1)C(=O)O)OCC1c2ccccc2-c2ccccc21	i	i	i	12	i	i	i
SMILES	BJeLR viability	Mtb BioA inh	PfHsp40 yeast	SARS 3CLpro inh-1	MazEF act	Yp Topo-I inh	SARS 3CLpro inh-2
CC1=Nc2ccc(Br)cc2C(c2ccccc2)N1CC(=O)NN (stereo not drawn)	i	nt	i	13	i	i	i
COc1ccc(C(C(=O)NCC2CCCO2)N(C(=O)Cn2nnc3ccccc32)c2ccc(NC(C)=O)cc2)cc1 (stereo not drawn)	i	i	i	35	i	i	30
Cn1ncc(Cl)c1C(=O)Nc1ccc2c(c1)OCO2	i	i	i	13	i	i	i
C[C@H](CO)N1C[C@H](C)[C@@H](CN(C)Cc2ccc3c(c2)OCO3)Oc2ccc(NS(=O)(=O)c3cccs3)cc2CC1=O	nt	i	nt	nt	nt	nt	nt
O=C(Nc1ccc(NC(=S)NC(=O)c2ccccc2Cl)cc1)c1cccc(Cl)c1	i	i	i	16	i	i	i
CC(C)NC(=O)Nc1ccc2c(c1)C(=O)N([C@H](C)CO)C[C@@H](C)[C@@H](CN(C)Cc1ccc3c(c1)OCO3)O2	nt	i	nt	nt	nt	nt	nt
CO[C@H]1CN(C)C(=O)c2cc(NC(=O)C3CCCC3)ccc2OC[C@H](C)N(C(C)=O)C[C@@H]1C	nt	i	nt	nt	nt	nt	nt
C/C(=N\NC(=O)c1ccc(Cl)c(Cl)c1)c1cccc(NC(=O)C(C)C)c1	i	i	i	23	i	i	i
CC(C)(C)OC(=O)NCc1ccc(CNC(=O)c2[nH]cnc2C(=O)N[C@@H](Cc2ccccc2)C(=O)OC(C)(C)C)cc1	i	i	i	15	i	i	i
CCC(C)C(Nc1ccc(C(=O)OC)cc1[N+](=O)[O-])C(=O)OC (stereo not drawn)	i	nt	i	i	i	i	nt
Cc1cc(C)c(C)c(S(=O)(=O)N2CCN(C(=O)c3cc(=O)[nH]c4ccccc34)CC2)c1C	i	i	i	55	i	i	53
Cc1ccccc1N=Cc1c(O)n(-c2nccs2)c(=O)c2ccccc12	i	i	i	i	i	i	nt
S=C(NCCc1ccc(Cl)cc1)NC1CCCC1	i	nt	i	i	i	i	nt
O=C(c1c(F)c(F)c(F)c(F)c1F)N1CCN(c2cccc(C(F)(F)F)c2)CC1	i	i	i	i	i	i	nt
NNC(=O)CN1C(c2ccccc2)=Nc2ccc(Br)cc2C1c1ccccc1 (stereo not drawn)	i	nt	i	13	i	i	i
CO[C@H]1CN(C)C(=O)c2cc(NC(C)=O)ccc2OC[C@@H](C)N(C(=O)Cc2cccnc2)C[C@H]1C	nt	i	nt	nt	nt	nt	nt
O=C(C[C@@H]1C[C@H]2c3cc(NC(=O)Nc4ccc(C(F)(F)F)cc4)ccc3O[C@H]2[C@H](CO)O1)NCc1cc(F)ccc1F	nt	i	nt	nt	nt	nt	nt

Screening data deposited in PubChem by several laboratories.
